Data taken from PubChem BioAssay (NCATS).
Results filed as inconclusive are left out. Activity calls are given as the source filed them. The call rests on the fitted dose curve; in most records, active means well fitted cell-killing curve with a large enough effect; inconclusive means small, poorly fitted or top-dose-only effect, or effect the other way; inactive means no such curve, though single readings can be large or run the other way.

Assay: qHTS of pediatric cancer cell lines to identify multiple opportunities for drug repurposing: Confirmatory screen for Saos-2 cells (AID 1347127); further: nearly all actives have a fitted effect of over 60% in size
Conditions: Saos-2 osteosarcoma cell viability; series mostly up to 45.9 µM
Text: Drug repurposing or repositioning has been offered as a strategy for drug development in oncology programs. This approach has special potential for childhood cancers and other rare or orphan diseases, where the expected return on new drug development has been a disincentive to pharmaceuticals.
In this project we exploit the poly-pharmacology of drugs to discover new indications via phenotypic screening of a panel of 19 well-characterized cell lines derived from solid tumors seen in children and adolescents. The goal is to identify approved drugs with previously unrecognized anticancer properties that has the potential to reveal new mechanisms and biological processes involved in carcinogenesis or drug resistance. We employed a titration-based paradigm (quantitative high-throughput screening or qHTS), where all compounds were tested at multiple concentrations for their effect on cell viability. Concentration-response curves (CRCs) were derived directly from the primary screen, and both potency and efficacy values were used to identify compounds with robust bioactivity profiles. We screened the NIH Chemical Genomics Center (NCGC) Pharmaceutical Collection (NPC) and Mechanism Interrogation Plate (MIPE) small molecule collections of approved and investigational compounds against these cell lines; and measured metabolically active cells after 48 hours of compound treatment as a proxy for cell viability.
Assay Submitter: Nathalia J. Martinez, National Center for Advancing Translational Sciences, National Institutes of Health, Rockville, MD, USA; email: natalia.martinez@nih.gov
[1] Shen, M et al. Quantitative high-throughput phenotypic screening of pediatric cancer cell lines identifies multiple opportunities for drug repurposing. Oncotarget 2017 Dec 19;9(4):4758-4772. PMID 29435139.
The cells were obtained from University of North Carolina (UNC), Pediatric Preclinical Testing Program (PPT), and Coriell Institute (CI).
qHTS cell viability assay:
Cells were assayed in growth media at a density of 500-1,000 cells/well. Five microliters of cells were dispensed into 1,536-well, white, solid-bottom, TC-treated plates (Greiner Bio One) using a multidrop dispenser and incubated at 37 degrees C, 5% CO2, under a humidified atmosphere for 5 hours. Twenty-three nanoliters of compounds and controls (neutral control DMSO or positive control bortezomib at final concentration of 2.3 µM) were subsequently transferred by Kalypsys pintool. For primary screens, the MIPE collection was tested at 11-point dilutions (final concentrations range from 0.78 nM to 46 µM) and the NPC collection at 8-point dilutions (final concentrations range from 0.59 nM to 46 µM). Compounds tested in follow-up screens were assayed at 11-point dilutions. Cells were incubated for 48 hours, followed by addition of 3 µL of CellTiter-Glo (Promega). After a 15 min incubation at room temperature, samples were analyzed for luminescence intensity using a ViewLux High-throughput CCD imager equipped with clear filters.
Potency means the concentration at half of the fitted maximal effect.

SMILES	Potency
CCCCc1oc2ccccc2c1C(=O)c1cc(I)c(OCCN(CC)CC)c(I)c1	44700 nM (active)
Clc1ccc(C(c2ccccc2Cl)C(Cl)Cl)cc1 (centres undefined)	inactive
CS(=O)(=O)Nc1ccc([N+](=O)[O-])cc1Oc1ccccc1	inactive
COc1cc2c(c(OC)c1OC)-c1ccc(OC)c(=O)cc1[C@@H](NC(C)=O)CC2	44.7 nM (active)
COC(=O)Nc1nc2ccc(C(=O)c3cccs3)cc2[nH]1	131 nM (active)
NC12CC3CC(CC(C3)C1)C2	inactive
CCC1(c2ccccc2)C(=O)NCNC1=O	inactive
CC(COc1ccccc1)N(CCCl)Cc1ccccc1 (centres undefined)	14700 nM (active)
O=C1c2c(O)ccc(O)c2C(=O)c2c(NCCNCCO)ccc(NCCNCCO)c21	737 nM (active)
Clc1ccc2nsnc2c1NC1=NCCN1	20800 nM (active)
O=C(Nc1ccc([N+](=O)[O-])cc1Cl)c1cc(Cl)ccc1O	2290 nM (active)
NC(=O)NO	inactive
CC[C@@]1(O)C(=O)OCc2c1cc1n(c2=O)Cc2cc3c(CN(C)C)c(O)ccc3nc2-1	208 nM (active)
CC(C)C(=O)Nc1ccc([N+](=O)[O-])c(C(F)(F)F)c1	inactive
